Compound activity: PubChem, National Center for Advancing Translational Sciences (NCATS)
Shown are actives, neighbours in structure and some others; about 17% of the full set was active somewhere.
ATXN viability = reduces viability in counter-screen for ATXN expression inhibitors. S2 cells (HEK-293 line with an ATXN2-luciferase reporter) viability, CellTiter-Fluor protease fluorescence, 24 h. Potency, µM (series often up to 56.7 µM), usual class: cytotoxic. actives 0.49% (n = 400,000). AID 651635; further: nearly all actives have a fitted effect of over 40% in size
HepG2 tox = HepG2 cytotoxicity, counter-screen for TGF-b inhibitors. Potency, µM (titrated, usually from 46.1 µM), inactives show at the highest dose activity change, negative = cytotoxicity, usual class: cytotoxic. actives 0.76% (n = 410,000). HepG2 CAGA-GFP viability, ATP luminescence, 18 h
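HepG2 CAGA-GFP cells (1000/well, DMEM with 1% FBS) received compound, then TGF-beta at 500 pg/mL final, and were incubated 18 hours at 37 degrees C. Viability was read by CellTiter-Glo luminescence. Media-only wells were set as complete cell-killing and DMSO as no toxicity.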
ATXN2 expr inh = ATXN2 expression inhibition; HEK-293 ATXN2-luciferase reporter, luminescence, 24 h; Potency, µM (series often up to 57 µM), without a hit: at the highest dose activity change, negative = inhibition, usual class: inhibitors; actives 0.72% (n = 360,000); AID 1745845; further: on the % scale 0 is the no-effect control and ±100 the full control effect; nearly all actives have a fitted effect of over 55% in size
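qHTS (up to 57 uM final) was run with 24 h compound exposure of reporter cells at 37 °C. Each well was multiplexed: SteadyGlo luminescence measured ATXN2-luciferase expression after a fluorogenic Gly-Phe-AFC viability readout (25 uM final).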
DT40 TDP1 CPT = growth inhibition of DT40 Tdp1-/-;hTDP1 cells with camptothecin (screen for TDP1 inhibitors). Potency, µM (top dose mostly 46.2 µM), inactives show top-dose activity change, negative = growth inhibition, usual class: inhibitors. actives 12% (n = 420,000). chicken DT40 Tdp1-/-;hTDP1 cells + 20 nM CPT, ATP luminescence, 48 h; further: on the % scale 0 is the no-effect control and ±100 the full control effect; nearly all actives have a fitted effect of over 55% in size
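Cell growth measured by CellTiter-Glo luminescence after a minimum 48 h, 37 C compound exposure with 20 nM CPT in Tdp1-knockout DT40 cells stably expressing hTDP1, seeded 400/well; qHTS titration format.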
TDP1 cell noCPT = qHTS for Inhibitors of human tyrosyl-DNA phosphodiesterase 1 (TDP1): qHTS in cells in absence of CPT | DT40 Tdp1-/- hTDP1 cells, no CPT, ATP luminescence, 48 h | Potency, µM (top dose mostly 46.2 µM), without a hit: at the top dose activity change, negative = growth inhibition, usual class: inhibitors | actives 15% (n = 420,000) | AID 686978, 2013; further: on the % scale 0 is the no-effect control and ±100 the full control effect; nearly all actives have a fitted effect of over 55% in size
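Cells were dispensed at 400 per well, compounds added by pin tool, plates incubated ≥48 hr at 37 °C, then CellTiter-Glo added for 30 min at room temperature before luminescence reading. Line: DT40 Tdp1-/- complemented with hTDP1; camptothecin omitted.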
TGFb inhibitor = blocks TGF-b signaling. HepG2 CAGA-GFP TGF-b/SMAD3 reporter, GFP fluorescence, 18 h; TGF-beta stimulated, 500 pg/mL final. Potency, µM (series often up to 46.1 µM), inactives show at the top dose activity, negative = inhibition, most hits filed as inhibitors. actives 1.2% (n = 410,000). AID 588855; further: on the % scale 0 is the no-effect control and ±100 the full control effect; nearly all actives have a fitted effect of over 65% in size
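TGF-beta reporter screen: HEPG2 CAGA-GFP, 1% FBS, 500 pg/mL TGF-beta final, 18 h; per-cell GFP summed per well; curves fitted and categorized by class.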
* = called active by the depositor; i = inactive; ? = inconclusive; . = no result shown; ! = not active in a repeat; [ ] = another dose, or the depositor's remark. The call rests on the fitted dose curve; in most records, active means well fitted curve in the direction sought with a large enough effect; inconclusive means small, poorly fitted or top-dose-only effect, or another doubt; inactive means no such curve, though single readings can be large; an effect the other way counts as inactive or inconclusive. Potency means the concentration at half of the fitted maximal effect.

SMILES | ATXN viability | HepG2 tox | ATXN2 expr inh | DT40 TDP1 CPT | TDP1 cell noCPT | TGFb inhibitor
O=C1COc2ccc(C(=O)COC(=O)c3ccc(Cl)cc3[N+](=O)[O-])cc2N1 | i | -3% | -5% | 5% | 9% | 3%
Cc1cccc(-n2c(SCC(=O)Nc3ccccc3Cl)nc3n[nH]c(C)c3c2=N)c1 | . | -61% | . | 15µM* | 21µM* | -30%
COc1ccc(CNC(C)C(=O)Nc2ccc3ccccc3c2)cc1OC (centres undefined) | i | -22% | . | ? | ? | -10%
COc1ccc(CCNC(=O)CCCCn2c(=O)c3ccccc3n(Cc3ccc(Cl)cc3)c2=O)cc1OC | ? | -1% | -38% | 23µM* | ? | -15%
O=C(Nc1ccc(Cl)cc1)Nc1ccc(N2CCCC2)c(S(=O)(=O)Nc2ccccc2Cl)c1 | i | -32% | ? | 5.2µM* | 5.2µM* | ?
CC(=O)N1CCC2(CCCN(c3ccc(-c4ccccc4)cc3)C2)CC1 | . | . | . | ? | 16µM* | .
C[N+]1(CC(=O)c2c3ccccc3cc3ccccc23)CCOCC1 | . | -24% | . | 16µM* | 10µM* | 3%
Cc1ccccc1Cn1nnc2c1C(=O)c1ccccc1C2=O | i | -88% | -17% | 8.2µM* | 6.5µM* | 3.5µM*
CN(Cc1ccccc1)C(=O)C1CCN(S(=O)(=O)c2ccc(-n3cnnn3)cc2)CC1 | i | -12% | -1% | 5% | -10% | -3%
COC(=O)C1=C[C@@H](C(=O)OC)C2C3=C(C(=O)[C@]2(C)NC(=O)c2ccccc2)[C@H](C)[C@@H]2C(=O)N(C)C(=O)[C@@H]2[C@@H]3C1 (some centres undefined) | . | -1% | . | . | . | -12%
Cc1ccc(S(=O)(=O)c2nc(S(C)(=O)=O)sc2N2CCCCCC2)cc1 | i | -11% | -1% | -25% | -1% | -9%
Cc1cc(C(=O)N2CCN(Cc3ccccc3)CC2)on1 | i | 5% | -3% | 2% | -9% | 19%
CC(=O)CCc1c(C)[nH]c2ccccc2c1=O | i | -9% | 4% | -19% | -14% | 2%
O=c1c(-c2cc(F)cc(F)c2)nc2cnc(N3CCNCC3)nc2n1Cc1cccs1 | . | . | . | ? | 21µM* | .
CCOC(=O)c1ccc(NC(=O)CC2C(=O)N(c3ccccc3)C(=O)N2Cc2ccc(C)cc2)cc1 (centres undefined) | . | -4% | -30% | ? | 23µM* | -33%
CC1=Nc2cc(C(=O)NCCCOC(C)C)ccc2Sc2ccc(C)cc21 | i | 1% | 8% | 5.2µM* | 4.6µM* | ?
Cc1nc(N2CCN(S(=O)(=O)c3cccs3)CC2)c2c(-c3ccccc3)c(C)sc2n1 | i | -46% | . | ? | 13µM* | -13%
O=C(Nc1ccc2oc(-c3ccncc3)nc2c1)c1ccc2c(c1)OCCO2 | i | -30% | -27% | ? | ? | ?
C[C@H](O)[C@@H]1CN2CCc3c([nH]c4ccccc34)[C@@H]2C[C@@H]1N(C)C(=O)NC1CCCCC1 | i | -36% | 10% | ? | ? | 2%
COc1cc(CC(=O)NCCCc2ccccc2)cc(OC)c1OC | i | -10% | -9% | ? | 21µM* | -12%
CCc1cccc(CC)c1NC(=O)c1ccc2c(c1)CCN2S(=O)(=O)c1ccccc1 | i | 0% | 4% | 0% | 0% | -1%
COc1ccc(Cl)cc1NC(=O)c1c(NCc2ccc(C)o2)sc2c1CCCC2 | i | -6% | 7% | ? | 21µM* | ?
COc1ccc(S(=O)(=O)N2CCOc3ccccc32)cc1 | i | -5% | 0% | 5.2µM* | 3.7µM* | 5%
CC(C)[C@@H](C(=O)NC1CCCC1)N1C(=O)N2CCc3c([nH]c4ccccc34)[C@@]2(C)C1=O | ? | -23% | -8% | ? | ? | -17%
C/C(=N/NC(=O)c1nnn(-c2nonc2N)c1CSc1ccc(C)cc1)c1ccncc1 | ? | -3% | . | -2% | -28% | -10%
SMILES | ATXN viability | HepG2 tox | ATXN2 expr inh | DT40 TDP1 CPT | TDP1 cell noCPT | TGFb inhibitor
CCN(CC(=O)Nc1ccccc1OC)C(=O)c1cc(S(=O)(=O)N2CCCCCC2)ccc1OC | i | -4% | 6% | 16µM* | 12µM* | ?
COC(=O)Cn1cnc2c(C#N)c3n(c2c1=O)CCCCC3 | i | 3% | 0% | -24% | -5% | 30%
COc1ccc(-c2c(C#N)c(SCC(=O)Nc3ccccc3)nc3c2CCCC3)cc1 | i | -44% | 1% | 26µM* | ? | 0%
O=C(COc1cc2oc(=O)c3c(c2cc1Cl)CCC3)NCCCn1ccnc1 | i | -17% | . | -13% | ? | -4%
Fc1ccc(-c2cn3cc(Cc4ccccc4Cl)sc3n2)cc1 | i | -35% | -8% | ? | ? | -11%
Cc1cc(C)cc(NC(=O)c2sc3nc(-c4ccccc4)cn3c2C)c1 | . | -8% | . | 15µM* | 12µM* | -7%
COc1cc(/C=N/NC(=O)c2cc(-c3cccn3C)n[nH]2)cc(OC)c1OC | i | -20% | -9% | 21µM* | 21µM* | 35%
Cc1ccc(NC(=O)c2c(C)oc3ccc(O)c(CN4CCCCCC4)c23)cc1 | . | -30% | . | 15µM* | 16µM* | ?
COc1cc(S(=O)(=O)NC2CC(C)(C)NC(C)(C)C2)c(OC)cc1Cl | i | -10% | -15% | 0% | -18% | 0%
Cc1ccc2nc(C(=O)N3CCc4c([nH]c5ccccc45)C3c3ccccn3)cn2c1 (centres undefined) | i | -12% | 3% | ? | 21µM* | ?
CN(c1ccccc1)S(=O)(=O)c1ccc(C(=O)NNC(=O)c2ccccc2)cc1 | i | 17% | 2% | -14% | -24% | 13%
CCC(=O)N(Cc1cc2cc(OC)ccc2[nH]c1=O)c1ccccc1OC | i | -26% | . | ? | ? | -18%
COc1ccc(N)c2c1C(=O)c1ccccc1C2=O | i | -14% | 11% | ? | ? | ?
O=S(=O)(Cc1ccccc1)N1CCCC(c2nc(-c3ccc(F)cc3)no2)C1 (centres undefined) | i | -34% | -12% | -26% | 18µM* | ?
COc1cc2ccccc2cc1C(=O)N1CCN(c2nc3ccc(F)cc3s2)CC1 | . | -20% | . | 16µM* | 15µM* | ?
